SMILES strings stand for the structures. Screen size: about 190,000 compounds; about 400 (0.21%) were called active. About 2% were inconclusive and are not listed. The full list was thinned out, with actives kept by preference. A number with no mark means an inactive call.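 Rule for the calls: active = percent activity GTP binding at least 20 points away from the 100% baseline, either down as inhibitor or up as activator; inconclusive = compound flagged as likely green fluorescent from well-wide comparison; inactive = the rest.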

For this assay, the target named is Cell division control protein 42 homolog (Homo sapiens) (UniProt P60953). Description: modulators of GTP binding to wildtype Cdc42, primary screen, biochemical, multiplex bead flow cytometry, Bodipy-GTP (AID 761).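 Note: median bead fluorescence of bound Bodipy-FL-GTP at 100 nM; 0% = excess unlabeled GTP control and 100% = no compound control; below 100% means less GTP binding so inhibitor and above means activator.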 The note with it: GST-Cdc42 beads, at 10 µM, actives lie on both sides.
Cell division control protein 42 homolog (Homo sapiens), sequence (P60953 whole entry, looked up): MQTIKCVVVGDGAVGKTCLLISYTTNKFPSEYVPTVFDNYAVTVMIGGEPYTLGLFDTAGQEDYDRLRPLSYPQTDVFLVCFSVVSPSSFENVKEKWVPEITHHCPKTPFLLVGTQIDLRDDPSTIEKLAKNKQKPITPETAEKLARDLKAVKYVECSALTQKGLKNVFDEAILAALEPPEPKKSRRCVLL
Consider `NC(N)=Nc1nc2ccc(Br)cc2c(=O)[nH]1`, for which the percent activity (GTP binding) is 93%.
Regarding `N/C(=N\OC(=O)c1ccc([N+](=O)[O-])cc1)c1ccccn1`, the percent activity (GTP binding) was 96%.
With `CC(/C=N/NC(=O)c1ccncc1)=C\c1ccco1` the figure was 99%.
For `Cc1ccc(CN2CCN(Cc3ccc4ncccc4c3)CC2CCO)cc1` (stereo not drawn), the percent activity (GTP binding) was 94%.
With `CC(=O)c1cc(C#N)c(N2CC(C)OC(C)C2)nc1C` (stereo not drawn) the figure was 98%; with `CCOC(=O)c1ccccc1NC(=S)N1CCC(C(N)=O)CC1`, 97%; with `C=CCN(CC=C)S(=O)(=O)c1ccc(C(=O)Nc2sc3c(c2C(N)=O)CCCCC3)cc1`, 104%.
With `CCN1CC(CN(C)Cc2nc(-c3ccc(Cl)cc3)no2)CC1=O` (stereo not drawn) the figure was 101%; with `COCCN(CCOC)S(=O)(=O)c1ccc(C(=O)Nc2nc3c(s2)CCc2ccccc2-3)cc1`, 107%.
With `CN(c1ccccc1)S(=O)(=O)c1ccc(Cl)c(C(=O)OCC(=O)N2CCOCC2)c1` the figure was 96%.
Take `CCCCn1c(=O)c(C(C)=O)c(O)c2ccccc21`: the percent activity (GTP binding) is 96%.
With `CC(C)C(O)C1CCN(Cc2nc(Cc3ccccc3Cl)no2)CC1` (stereo not drawn) the figure was 96%.
With `CCCNCc1cc(OCC)c(OCC(=O)Nc2ccccc2)cc1Br` the figure was 96%; with `Cc1ccccc1NC(=S)NNC(=O)c1cccc(Br)c1`, 91%; with `Cc1nc2nc[nH]n2c(=O)c1C/C=C/c1ccccc1`, 89%.
With `O=C(N/N=C/c1ccco1)c1ccc(C(=O)N/N=C/c2ccco2)o1` the figure was 84%; with `CC(=O)c1ccc(NC(=O)C(C)N(C)CC(=O)Nc2ccccc2Cl)cc1` (stereo not drawn), 98%; with `CN(c1ccccc1)c1ccc(/C=c2\s/c(=C(/C#N)C(=O)C(C)(C)C)n(Cc3ccco3)c2=O)cc1`, 143% [activator] (active).
For `COC(=O)c1c(NC(=O)CCCC(=O)O)sc2c1CCCCC2`, the percent activity (GTP binding) is 97%.
With `CCOC(=O)c1ccccc1NC(=O)CSc1nc2ccccc2c(=O)[nH]1` the figure was 92%; with `O=C(N/N=C/c1ccco1)c1ccc(NC(=O)C2CC2)cc1`, 92%; with `CCOc1cc2[nH]c(=O)n(Cc3ccc(C(=O)NCCCN4CCCC4=O)cc3)c(=O)c2cc1OCC`, 98%.
With `CCC(c1nnnn1C1CCCC1)N(Cc1cccs1)Cc1cc2cccc(C)c2[nH]c1=O` (stereo not drawn) the figure was 103%; with `OCCC1CN(Cc2cccn2-c2nccs2)CCN1CCc1ccccc1` (stereo not drawn), 95%.
With `COc1cc(/C=C/C(=O)OCC(=O)N2CCOCC2)ccc1OCC#N` the figure was 97%; with `COc1ccc(C(C)=O)cc1CSc1nc2nc(C)cc(C)n2n1`, 96%; with `CCOC(=O)c1ccc(Nc2cc(C)nc3nc(C)nn23)cc1`, 99%.
Take `O=C(c1ccccc1Cl)N(Cc1ccccc1F)N1C(=O)CCCC1=O`: the percent activity (GTP binding) is 98%.
With `CC(=O)C1=C(C)NC2=C(C(=O)CC(C)(C)C2)C1C` (stereo not drawn) the figure was 96%.
`O=C(NN=C1CCC(=NNC(=O)c2cccnc2)CC1)c1cccnc1`: the percent activity (GTP binding) is 96%.
`CCN(CC)Cc1nc2sc(C)c(C)c2c(=O)[nH]1`: the percent activity (GTP binding) was 94%.
With `C=CCn1c(CCNC(=O)c2ccccc2F)nnc1SCC(=O)Nc1ccc(OC)cc1` the figure was 96%.
With `COc1ccc(C)cc1NC(=O)Nc1ccccc1SC` the figure was 98%; with `Cc1ccc(C)c(-n2nnnc2SCC(=O)c2c(N)n(C)c(=O)n(C)c2=O)c1`, 93%; with `CCNC(=O)COC(=O)CCNC(=O)c1cccc(C)c1`, 102%.
As for `S=C(NC1CCCCC1)NN1CCOCC1`, the percent activity (GTP binding) is 99%.
With `Cc1cc2c(c(=O)n1Cc1ccco1)C(c1ccccc1)C(C#N)=C(N)O2` (stereo not drawn) the figure was 103%; with `CCC(C)(C)NC(=O)C(c1cccc(OC)c1OC)N(CC(C)C)C(=O)CCC(=O)Nc1cc(C)on1` (stereo not drawn), 99%; with `C=CCC1(CC=C)CCCN1C(=O)CC1C(=O)NCCN1Cc1ccccc1OC` (stereo not drawn), 99%.
With `COc1ccccc1C(=O)CSc1cccc[n+]1[O-]` the figure was 94%.
Regarding `CSc1nc2nc(-c3cccc(C(F)(F)F)c3)ccn2n1`, the percent activity (GTP binding) is 93%.
With `Cc1ccc(N2C(=O)C3CC3C2=O)cc1` (stereo not drawn) the figure was 98%; with `C=CCn1c(-c2sc(-c3ccccc3)nc2C)n[nH]c1=S`, 90%.
With `O=C(NCc1cccs1)c1cc(-c2ccccn2)nc2ccc(Br)cc12` the figure was 98%; with `Cc1cc(C)cc(NC(=O)Cn2cnc3c(nnn3Cc3ccc(F)cc3)c2=O)c1`, 93%.
With `COc1ccc(CCNC(=O)C(=O)NCc2ccccc2C)cc1OC` the figure was 100%; with `Cc1ccc(S(=O)(=O)NC(C(=O)N2CCOCCOCCOCCOCC2)c2ccccc2)cc1` (stereo not drawn), 100%; with `Cc1cccc(C(=O)NNC(=O)c2cccc([N+](=O)[O-])c2)c1`, 105%.
Regarding `Cc1nnc(N/N=C/C2CC=CCC2)[nH]c1=O` (stereo not drawn), the percent activity (GTP binding) was 96%.
With `O=C(OCC1O[C@@H](OC(=O)c2cc(O)c(O)c(O)c2)[C@@H](OC(=O)c2cc(O)c(O)c(O)c2)[C@@H](OC(=O)c2cc(O)c(O)c(O)c2)[C@@H]1OC(=O)c1cc(O)c(O)c(O)c1)c1cc(O)c(O)c(O)c1` (stereo partly drawn) the figure was 79% (active); with `Cc1nccc(-c2ccc(-n3c(C)ccc3C)cc2)n1`, 93%; with `Cc1nc(S(=O)(=O)c2ccc(Br)cc2)nc2c1CCC2`, 94%.
With `CCOC(=O)c1ccc(N/C(=N/S(=O)(=O)c2ccccc2)c2ccccc2)cc1` the figure was 98%; with `O=C(Nc1ccc(Cl)cc1)C1c2cccc[n+]2CC(=O)N1Cc1ccc2c(c1)OCO2` (stereo not drawn), 99%.
With `Cn1cnnc1Sc1ccc(S(C)(=O)=O)cc1[N+](=O)[O-]` the figure was 99%.
Regarding `Fc1cccc(Cc2noc(CN3CCN(c4cnccn4)CC3)n2)c1`, the percent activity (GTP binding) is 101%.
On to `CN(C)c1nnnn1-c1ccc(Cl)cc1`, for which the percent activity (GTP binding) was 96%.
In the case of `O=C(CSc1ccccc1)Nc1ccc(C(=O)Nc2cccc(O)c2)cc1`, the percent activity (GTP binding) was 77% (active).
With `O=C(NCC1CCN(Cc2ccccc2Cl)CC1)Nc1cccc(Cl)c1` the figure was 106%; with `Cc1cc(NC(=O)CN2C(=O)NC(C)(CCc3ccccc3)C2=O)no1` (stereo not drawn), 96%; with `COc1ccc(-c2nc3cnccn3c2NC(C)(C)CC(C)(C)C)cc1O`, 101%.
With `O=C(NNC(=S)NCCCN1CCOCC1)c1ccncc1` the figure was 98%; with `Nc1ccc(OCC(O)C[n+]2ccc(CCS(=O)(=O)[O-])cc2)cc1` (stereo not drawn), 102%.

Values taken from PubChem BioAssay AID761 (NMMLSC, 2007).
